Test results reported in PubChem BioAssay AID1347048 (National Center for Advancing Translational Sciences (NCATS), 2019).
The campaign covered roughly 76,000 compounds. About 1,200 (1.6%) were called active. Inconclusive results (about 4%) are left out. This is one part of a sample in which actives are shown more often than they occur. The call rests on the fitted dose curve.

biological target: Atrial natriuretic peptide receptor 1 (Homo sapiens) (UniProt P16066); experiment: Natriuretic polypeptide receptor (hNpr1) antagonism - Primary qHTS; settings: HEK293 hNpr1 GloSensor cGMP, ANP-stimulated luminescence; series mostly up to 46.3 µM; further: nearly all actives have a fitted effect of over 60% in size
How it was run: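 HEK293 cells stably expressing human Npr1 and cGMP GloSensor pGS-40F, loaded 2 h with 2% GloSensor reagent, given compound 30 min at room temperature. Luminescence read before and 20 min after 0.1 nM hNppA.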
Potency means the concentration at half of the fitted maximal effect.

Sequence of Atrial natriuretic peptide receptor 1 (Homo sapiens) (P16066 whole entry, looked up): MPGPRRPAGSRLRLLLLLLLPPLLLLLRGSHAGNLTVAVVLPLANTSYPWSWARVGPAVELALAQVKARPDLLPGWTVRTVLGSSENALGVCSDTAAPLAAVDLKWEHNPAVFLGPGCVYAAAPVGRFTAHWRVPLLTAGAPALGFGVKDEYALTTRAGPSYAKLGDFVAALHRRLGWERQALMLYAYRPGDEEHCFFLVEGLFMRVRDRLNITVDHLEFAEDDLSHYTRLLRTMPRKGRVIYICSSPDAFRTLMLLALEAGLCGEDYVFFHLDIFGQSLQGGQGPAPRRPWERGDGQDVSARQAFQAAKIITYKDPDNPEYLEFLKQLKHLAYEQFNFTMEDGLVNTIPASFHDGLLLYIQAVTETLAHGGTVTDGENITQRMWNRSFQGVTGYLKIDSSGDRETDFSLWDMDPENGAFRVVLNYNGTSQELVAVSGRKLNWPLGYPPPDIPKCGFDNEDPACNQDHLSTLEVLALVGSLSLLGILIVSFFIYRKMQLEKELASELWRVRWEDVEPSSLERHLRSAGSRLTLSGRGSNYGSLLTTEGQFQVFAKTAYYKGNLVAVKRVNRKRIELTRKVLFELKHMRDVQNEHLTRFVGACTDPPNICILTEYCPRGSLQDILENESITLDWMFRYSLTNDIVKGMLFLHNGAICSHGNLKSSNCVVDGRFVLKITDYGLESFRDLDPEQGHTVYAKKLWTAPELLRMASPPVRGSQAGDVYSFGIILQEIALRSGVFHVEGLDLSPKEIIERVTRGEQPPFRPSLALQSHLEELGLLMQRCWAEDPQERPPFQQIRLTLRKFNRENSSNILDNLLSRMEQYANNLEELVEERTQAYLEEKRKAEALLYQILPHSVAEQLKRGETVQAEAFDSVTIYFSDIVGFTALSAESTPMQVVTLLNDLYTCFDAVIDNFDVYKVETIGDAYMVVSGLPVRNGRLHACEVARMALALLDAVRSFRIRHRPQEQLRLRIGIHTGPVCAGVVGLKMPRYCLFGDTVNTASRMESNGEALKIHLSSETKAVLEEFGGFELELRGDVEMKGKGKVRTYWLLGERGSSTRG

Potency, inactive:
COc1cccc(CN2Cc3nc(-c4cc(F)cc(F)c4)ccc3OCC2=O)c1
CC(C)CN[C@H]1[C@H](O)[C@H](O)C[C@@H]1c1ccc(N2CCOCC2)nc1
Cc1cnc(CC2CCN(C(=O)c3cccc4[nH]ccc34)CC2)n1CC1CC1
COc1ccc2nc([C@H]3CCN(Cc4ccc(NC(C)=O)cc4)C3)[nH]c2c1
O=C(c1cccc2[nH]ccc12)N1CCC2(CC1)N=C(c1cccc(Br)c1)NO2
Cc1cccc(CN2CCCCCCNC(=O)[C@@H]3CCC[C@@H]32)c1
CCOCCOc1cccc(C(=O)N2CCC3(CCOCC3)CC2)c1
COc1cccc(CC(=O)N2CCCC(c3nc(-c4cccnc4)no3)CCNC(=O)CC2)c1 (stereo unspecified)
O=C(Nc1ccc(-c2nnc3n2CCCC3)cc1)c1ccsc1
COc1ccc(CC(=O)N2CCC3(CC2)CC(O)CCO3)cc1OC (stereo unspecified)
O=C(NC1CCCC1)N1CCCC(c2noc(COc3ccccc3)n2)C1 (stereo unspecified)
COc1ccc(-c2nc3c(c(=O)[nH]2)CCN(C(=O)Cc2ccc(OC)c(Cl)c2)C3)cc1
CCOc1ccc(CC(=O)N2CCCC3(C2)Nc2cccnc2NC3=NC2CCCC2)cc1 (stereo unspecified)
Cc1cccc(C(=O)N2CC(Oc3cccc(-c4nc(-c5ccccc5)no4)c3)C2)c1
O=C(NCC1CC1)C1Cn2cccc2C(=O)N1Cc1cccnc1 (stereo unspecified)
Cc1c(Cl)c(C(=O)N2C[C@@H](CN3CCCN(C)CC3)[C@@H](CO)C2)nn1C
Cc1ccnc(N2CCC(c3nnc(-c4ccc(F)cc4)o3)CC2)n1

Potency, active:
COc1ccc(C2Cn3nnc(C(=O)N4CCN(C(=O)c5cccc(Cl)c5)CC4)c3CO2)cc1 (stereo unspecified) 7.08 µM
Cc1cccc(C(=O)N2CCC(Oc3ccc(-c4noc(C(C)C)n4)cc3)C2)c1 (stereo unspecified) 11.2 µM
COc1ccc(C2Cn3nnc(C(=O)N4CCN(C(=O)c5ccc(C)cc5C)CC4)c3CO2)cc1 (stereo unspecified) 14.1 µM
O=C(c1cccc(F)c1)N1CCOC[C@H](Oc2ccc(C(F)(F)F)cc2)C1 28.2 µM
